# Assay results as given in PubChem BioAssay AID738 (SRMLSC, 2007).
# Out of some 98,000 compounds screened, about 4,900 (5%) were called active. Cut-off read from the data, not from the text of the source: active = inhibition above about 30%; inactive = the rest. The full list was thinned out, with actives kept by preference.
# Assay: yeast control strain growth suppression – counter-screen for post-Golgi transport modulator project, primary screen (AID 738)
# Details: efflux-deficient yeast background strain, growth absorbance A615, 16 h; at 10 µM; stronger effect = higher value
row,SMILES,inhibition
1,COCc1cc(C)nc2sc(C(=O)NC3CCCCC3)c(N)c12,8.15% (inactive)
2,COc1ccc(/C=C2/S/C(=N/N=C3\CC4CCC3(C)C4(C)C)NC2=O)cc1 (centres undefined),-0.57% (inactive)
3,O=c1c2ccccc2nc2n1C(CSCc1cccc(C(F)(F)F)c1)CS2 (centres undefined),4.97% (inactive)
4,COc1cc(OC)c(C(=O)NC2CCCCCC2)cc1OC,46.5% (active)
5,CC(=O)N/C(=C/c1ccc(Cl)cc1)C(=O)NCCc1c[nH]c2ccccc12,17.4% (inactive)
6,COc1cc(C(O)c2nc3ccccc3n2C)cc(OC)c1OC (centres undefined),41.1% (active)
7,Cn1cc(S(=O)(=O)N2CCN(c3ccc(F)cc3)CC2)c(=O)n(C)c1=O,3.87% (inactive)
8,CC(CNC(=O)c1ccc(Br)o1)NC(=O)c1ccc(Br)o1 (centres undefined),18.5% (inactive)
9,CC(=O)Nc1cccc(/C(C)=N/NC(=O)c2ccccc2Cl)c1,5.79% (inactive)
10,COc1ccc(N2CCN(C(c3cc4ccc(C)cc4[nH]c3=O)c3nnnn3C3CCCC3)CC2)cc1 (centres undefined),-0.59% (inactive)
11,Cc1nc(SCC(=O)N2CCc3ccccc3C2)c2c(C)c(C)sc2n1,49.5% (active)
12,CCC(c1nnnn1Cc1ccco1)N(CCc1ccccc1)Cc1cc2ccc(OC)cc2[nH]c1=O (centres undefined),5.86% (inactive)
13,COc1ccc2[nH]cc(/C=C(/C#N)S(=O)(=O)c3ccccc3)c2c1,36.8% (active)
14,Cc1ccc(OCC(O)CN2CCN(CC(O)COc3ccc(C)cc3Cl)CC2)c(Cl)c1 (centres undefined),94.4% (active)
15,NC(=O)C1CCN(C(=O)c2ccc(-c3ccccc3)cc2)CC1,6.88% (inactive)
16,CCOC(=O)N1CCN(Cc2nc(N)nc(Nc3ccc(C)cc3)n2)CC1,-1.25% (inactive)
17,O=C(CCn1c(=O)[nH]c2ccccc2c1=O)NCCCN1CCN(c2cccc(Cl)c2)CC1,1.72% (inactive)
18,NC(=O)c1c(NC(=O)CSc2nnc(-c3ccco3)n2N)sc2c1CCCC2,-1.04% (inactive)
19,O=c1cc(CSc2ccccn2)nc(N2CCN(c3ccccc3)CC2)[nH]1,8.73% (inactive)
20,COC(=O)c1sc2ncccc2c1OCc1ccc(Cl)cc1Cl,11.1% (inactive)
21,Cc1ccc(NC(=O)CN2CCc3ccccc3C2)cc1,8.09% (inactive)
22,CC(Sc1nnc(Cc2ccc([N+](=O)[O-])cc2)o1)C(N)=O (centres undefined),5.64% (inactive)
23,Cc1ccc(CNC(=O)c2ccccc2CCc2ccccc2)cc1,35.3% (active)
24,CN(C)/C=C(\C#N)C(=O)c1cccnc1Oc1ccc(F)cc1F,2.7% (inactive)
25,Cc1ccsc1C(C(=O)NC1CCCCC1)N(C(=O)Cc1cccs1)C1CC1 (centres undefined),34.2% (active)
26,COc1ccccc1Oc1ccc(S(=O)(=O)Nc2cccnc2)cc1,0.59% (inactive)
27,O=C(Nc1ccc(Cl)cc1)c1ccsn1,25.9% (inactive)
28,C=CCN(CC=C)C(=O)CN1C(=O)c2ccccc2C1=O,3.29% (inactive)
29,CCn1c(=O)c(=O)n(CC)c2cc(S(=O)(=O)N3CCc4ccccc43)ccc21,12.6% (inactive)
